Compound activity as filed in PubChem BioAssay.
Shown are actives, neighbours in structure and some others; about 0.92% of the full set was active somewhere.
BLM inh – qHTS Assay for Inhibitors of Bloom's syndrome helicase (BLM); RecQ-like DNA helicase BLM (Homo sapiens), P54132; recombinant BLM DNA unwinding, fluorescence dequenching; Potency, µM (doses to about 56.1 µM), for inactives: at the highest dose activity change, negative = inhibition, most hits filed as inhibitors; 350,000 compounds, 0.2% hits; AID 2528, 2010;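 note: plate controls were vehicle for no effect and no enzyme for full effect; nearly all actives have a fitted effect of over 35% in size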
APE1 inh – qHTS Assay for Inhibitors of the Human Apurinic/apyrimidinic Endonuclease 1 (APE1) | Potency, µM (titrated, usually from 65.8 µM), without a hit: top-dose activity change, negative = inhibition, actives largely listed as inhibitors | recombinant APE1, TAMRA/BHQ-2 abasic DNA cleavage fluorescence | 350,000 compounds, 0.35% hits | DNA repair nuclease/redox regulator APEX1 (Homo sapiens), P27695 | AID 2517, 2012;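 note: plate controls were vehicle for no effect and reference inhibitor for full effect; nearly all actives have a fitted effect of over 55% in size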
Target sequence (P27695 whole entry, looked up): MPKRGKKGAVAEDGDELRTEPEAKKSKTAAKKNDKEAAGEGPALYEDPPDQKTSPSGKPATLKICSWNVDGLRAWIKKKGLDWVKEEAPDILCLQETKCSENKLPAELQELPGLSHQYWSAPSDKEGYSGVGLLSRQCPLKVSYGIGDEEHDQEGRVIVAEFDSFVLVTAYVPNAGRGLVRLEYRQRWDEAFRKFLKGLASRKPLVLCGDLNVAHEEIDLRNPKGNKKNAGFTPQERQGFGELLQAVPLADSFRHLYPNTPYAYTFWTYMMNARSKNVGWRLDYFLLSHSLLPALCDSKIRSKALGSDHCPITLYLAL
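Kinetic fluorescence read (525 ex/598 em nm, three reads 60 s apart) of AP-site incision; signal = third minus first read. Enzyme 0.75 nM, dual-labelled THF duplex 50 nM, compound preincubation 15 min RT.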
TDP1 inh – qHTS Assay for Inhibitors of Tyrosyl-DNA Phosphodiesterase (TDP1); recombinant TDP1, AlphaScreen DNA substrate cleavage; Potency, µM (top dose mostly 130 µM), without a hit: at the top dose activity change, negative = inhibition, most hits filed as inhibitors; 350,000 compounds, 0.28% hits; note: nearly all actives have a fitted effect of over 40% in size
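E. coli-derived human Tdp1, 1 nM final. Cpd preinc 15 min RT; substrate 15 nM final, 5 min RT; AS bead mix 10 ug/ml final, 10 min RT. Signal loss = tyrosine-FITC cleavage. No-enzyme wells = max signal.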
RECQ1 helicase – qHTS Assay for Inhibitors of RecQ-Like Dna Helicase 1 (RECQ1); ATP-dependent DNA helicase Q1 (Homo sapiens), P46063; RECQ1 DNA unwinding, red fluorescence kinetic read; Potency, µM (top dose mostly 57.3 µM), without a hit: top-dose activity, negative = inhibition, most hits filed as inhibitors; 240,000 compounds, 0.54% hits; AID 2549, 2010;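 note: plate controls were vehicle for no effect and no enzyme for full effect; nearly all actives have a fitted effect of over 30% in size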
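50 nM RECQ1T1 preincubated 15 min with compound in Tris pH 8.0 buffer with MgCl2, DTT, Tween-20 and 2.5 ug/ml poly(dI-dC); started with 200 nM TAMRA/BHQ-2 forked duplex and 2 mM ATP. Unwinding read as fluorescence (525/598 nm), two reads 2 h apart.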
FEN1 inh – qHTS Assay for the Inhibitors of Human Flap endonuclease 1 (FEN1); Potency, µM (highest dose often 114 µM), without a hit: at the highest dose activity change, negative = inhibition, hits mostly inhibitors; Recombinant FEN1 flap cleavage, fluorescence, 15 min; 390,000 compounds, 0.35% hits; note: nearly all actives have a fitted effect of over 65% in size
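Recombinant FEN1 (10 nM) was preincubated with pin-transferred compounds for 15 min at room temperature, then flap DNA substrate (50 nM final) was added. Plates were read at 0 and 15 min, and normalized concentration–response data were fitted to a four-parameter Hill equation.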
* = called active by the depositor; i = inactive; ? = inconclusive; · = no result given; ! = not confirmed by another sample; [ ] = remark or other dose. Calls come from the whole dose curve; as a rule, active = well fitted curve in the direction sought with a large enough effect; inconclusive = small, poorly fitted or top-dose-only effect, or another doubt; inactive = no such curve, though single readings can be large; an effect the other way counts as inactive or inconclusive. Unless noted, % is set by controls: 0 for no effect and ±100 for the full control effect; potency is the fitted concentration of half-maximal effect.

SMILES	BLM inh	APE1 inh	TDP1 inh	RECQ1 helicase	FEN1 inh
Brc1ccc(C2=Nc3cccc4cccc(c34)N2)o1	-7%	2%	3%	i	?
COc1ccc(-c2ccc3c(c2)S(=O)(=O)c2cccc(C(=O)NC4CC4)c2C3=O)cc1OC	·	5%	-10%	·	-7%
CCOc1ccc(C(=O)N/N=C/c2cc(Cl)ccc2[N+](=O)[O-])cc1	11µM*	5%	3%	-2%	-12%
CCCCNC(=O)COC(=O)c1c2c(nc3ccccc13)CCC2	?	-20%	-15%	·	-7%
CCCCN(C(=O)c1cccc(-n2cccc2)c1)c1c(N)n(CCC)c(=O)[nH]c1=O	·	-89%	50µM*	·	-2%
O=C(NCCn1cc(SCc2ccccc2)c2ccccc21)c1cccs1	-14%	·	3%	·	89µM*
COc1ccc(C2C=C(c3ccccc3)Nc3nc(NC(=O)/C=C/c4ccc(Cl)cc4)nn32)cc1 (configuration not stated)	1%	·	11%	·	0%
Cc1ccccc1-c1nc(NCCN2CCOCC2)c2ccccc2n1	-2%	4%	7.9µM*	-4%	·
Cc1cc(C)c2c(n1)sc1c(O)cc(=O)[nH]c12	?	?	22µM*	-4%	?
O=S(=O)(NCCc1nnc2ccc(SCc3ccccc3Cl)nn12)c1ccccc1	-1%	·	8%	·	-24%
CC(NC(=O)COC(=O)c1ccco1)C12CC3CC(CC(C3)C1)C2 (configuration not stated)	·	·	-2%	·	4%
CC(=O)N1CCCc2cc(S(=O)(=O)CCC(=O)N3CCN(c4cccc(C)c4)C(C)C3)ccc21 (configuration not stated)	-6%	?	-5%	-3%	3%
O=C(O)CCCCn1c(SCc2cc(=O)n3cc(Cl)ccc3n2)nc2ccsc2c1=O	2%	-2%	3%	0%	-19%
CCCN(C(=O)c1cccc(-n2cccc2)c1)c1c(N)n(Cc2ccccc2)c(=O)[nH]c1=O	·	6.7µM*	45µM*	·	-6%
O=Cc1ccc(O)cc1O	0%	22%	·	·	3%
C[c-]1[c-](C)[c-](C)[c-](C)[c-]1C.[Fe].c1cc2nccc(N3CCCC3)[c-]2c1 (configuration not stated)	?	2.8µM*!	7.9µM*!	6.3µM*!	?
COc1ccc2c(c1)C(c1ccccc1OC)CC(=O)O2 (configuration not stated)	1%[75.6 µM]	-5%	13µM*	-24%[81.1 µM]	·
CCOc1ccc(C(=O)Nc2cccc(NC(=O)c3ccco3)c2)cc1Cl	-1%	·	0%[12.3 µM]	·	89µM*
CC(NC(=O)COc1ccc([N+](=O)[O-])cc1)c1ccccc1 (configuration not stated)	-1%	-4%	6%	i	14%
Cc1nc2c(=O)[nH]c(=S)[nH]c2[nH]c1=O	·	·	·	·	28µM*
CCOc1ccc(NC(=O)c2ccc(NC(=O)c3ccc(NC(N)=O)cc3)cc2)cc1	·	13µM*	56µM*	·	?
O=C(CSc1oc(-c2ccco2)nc1S(=O)(=O)c1ccc(Br)cc1)c1ccc(Cl)cc1	-4%	·	-3%	·	-36%
C#CCOCCOCCOCCNc1nc(N2CCN(C(=O)CCCCCCCCCCNC(=O)[C@H](CO)n3cc(CCCSC)nn3)CC2)nc(N2CCN(C(=O)CCCCCCCCCCNC(=O)[C@H](CCCN=C(N)N)n3cc(C[C@@H](C)CC)nn3)CC2)n1	·	?	11%	·	22µM*
CN(C)CCN(Cc1ccccc1)S(=O)(=O)c1ccc(-c2cc(C(F)(F)F)on2)s1	-4%	·	3%	·	-14%
O=C(/C=C/c1ccc(O)c(O)c1)OC(Cc1ccc(O)c(O)c1)C(=O)O (configuration not stated)	-2%	1.3µM*!	·	13µM*!	?
SMILES	BLM inh	APE1 inh	TDP1 inh	RECQ1 helicase	FEN1 inh
O=C(OC[C@H]1O[C@@H](OC(=O)c2cc(O)c(O)c(OC(=O)c3cc(O)c(O)c(O)c3)c2)[C@H](OC(=O)c2cc(O)c(O)c(OC(=O)c3cc(O)c(O)c(O)c3)c2)[C@@H](OC(=O)c2cc(O)c(O)c(OC(=O)c3cc(O)c(O)c(O)c3)c2)[C@@H]1OC(=O)c1cc(O)c(O)c(OC(=O)c2cc(O)c(O)c(O)c2)c1)c1cc(O)c(O)c(OC(=O)c2cc(O)c(O)c(O)c2)c1	·	0.0053µM*	·	·	-83%
COc1cc(SC)ccc1C(=O)N1CCC(Cc2ccccc2)CC1	-9%	-3%	9%	-11%	?
O=C(COc1ccc(Cl)cc1Cl)Nc1ccc(C(=O)Nc2ccccc2C(=O)O)cc1	?	-5%	50µM*	·	-18%
O=C(CCCSc1nc2ccccc2[nH]1)NC1CCCCC1	-2%	0%	5%	-4%	19%
COc1ccc(-c2cnnc(N/N=C/c3ccc(O)cc3)n2)cc1	-4%	1%	0%	-2%	-8%
O=C1C(Cl)=C(NC(=O)c2ccccc2)C(=O)C(Cl)=C1NC(=O)c1ccccc1	-8%	19%	·	·	79µM*
Cc1cc2nc(NC3=NCN(CCN4CCOCC4)CN3)nc(C)c2cc1C	28%	0%	0%	-2%	·
COc1cc(F)c(S(=O)(=O)N2CCCN(S(=O)(=O)c3ccc4c(c3)OCCO4)CC2)c(F)c1	·	·	0%	·	·
O=C(O)CC(C(=O)O)c1ccc(OCCCCOc2ccc(C(CC(=O)O)C(=O)O)cc2)cc1 (configuration not stated)	3%	-2%	28µM*	·	8%
Cc1nc(NC2=NCN(CCCN3CCOCC3)CN2)nc2c(C)cccc12	134%	6%	0%	14%	40µM*
CC1(C)c2ccccc2N2CC(=O)N(CC(N)=O)C21C (configuration not stated)	-13%	?	7%	32µM*	79µM*
O=C(CCN1C(=O)/C(=C/c2ccco2)SC1=S)Nc1ccc(O)cc1C(=O)O	29%	-5%	·	·	35µM*
O=C(Nc1ccccc1)C1=C[C@H](c2csc3ccccc23)C[C@H](OCCCCO)O1	-5%	3%	5%	40µM*	-17%
CCCN(CCC)C1=N/C(=C\c2ccco2)C(=O)N1c1ccccc1	-11%	-3%	5%	28µM*	-8%
O=C(CSc1nnc(-c2cccc(S(=O)(=O)N3CCCC3)c2)n1-c1ccccc1)Nc1ccc(F)cc1	·	12%	·	·	·
Cc1ccccc1/C=N/n1c(-c2cc(-c3ccccc3)n[nH]2)n[nH]c1=S	-2%	0%	·	-18%	3%
CC(C)(C)c1ccc(C2NC(=O)c3n[nH]c(-c4cccs4)c32)cc1 (configuration not stated)	-1%	·	0%	·	2%
